From PubChem BioAssay
hcDAF12 agonist: activators of H. contortus DAF-12 nuclear receptor | activation, % at 6.8 µM | HEK293 hcDAF-12 lit1-tk-luc reporter, luminescence; 0% DMSO, 100% Δ7-dafachronic acid | 370,000 tested, 1.4% active | AID 652067;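 active = activation above the mean of all tested compounds plus 3 SD, cut at about 5.5% in these data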
Wee1 stabilizer: human Wee1 degradation inhibition, primary screen. P30291. HeLa Luc-Wee1K328M stability, luciferase luminescence; 100% = proteasome inhibitor MG132 effect. reporter increase, % at 5 µM. 220,000 tested, 1.2% active;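 active = activation above the mean of all tested compounds plus 3 SD, set per screening run, cut at about 8.8% in these data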;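 note: cells exposed to compound for 20 h before luminescence read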
Target sequence (P30291 whole entry K328M): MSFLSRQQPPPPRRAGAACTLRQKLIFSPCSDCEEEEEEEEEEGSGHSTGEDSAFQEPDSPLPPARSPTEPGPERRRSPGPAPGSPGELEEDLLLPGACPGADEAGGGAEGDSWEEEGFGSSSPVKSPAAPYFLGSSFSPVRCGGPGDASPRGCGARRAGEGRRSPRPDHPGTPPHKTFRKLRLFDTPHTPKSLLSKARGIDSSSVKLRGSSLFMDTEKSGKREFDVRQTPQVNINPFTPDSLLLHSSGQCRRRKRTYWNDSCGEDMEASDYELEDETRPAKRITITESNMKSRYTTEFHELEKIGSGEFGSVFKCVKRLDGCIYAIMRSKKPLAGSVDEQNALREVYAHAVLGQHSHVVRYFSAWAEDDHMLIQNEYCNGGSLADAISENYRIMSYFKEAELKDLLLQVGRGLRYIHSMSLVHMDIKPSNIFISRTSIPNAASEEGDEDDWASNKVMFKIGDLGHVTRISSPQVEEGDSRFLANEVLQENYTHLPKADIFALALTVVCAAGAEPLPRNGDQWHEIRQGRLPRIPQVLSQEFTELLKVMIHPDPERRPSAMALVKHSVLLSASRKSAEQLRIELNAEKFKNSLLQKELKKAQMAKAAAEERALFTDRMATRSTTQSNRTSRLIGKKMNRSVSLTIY
DAX1 inh-1: inhibitors of DAX1 repression of SF-1 activated StAR promoter; HEK293T StAR-luciferase reporter, SF-1/DAX-1 repression relief; inhibition, % at 6.8 µM; 370,000 tested, 1.1% active; AID 652010;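 active = inhibition above the mean over all tested compounds plus 3 SD, cut at about 3.6% in these data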;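 note: higher inhibition means more luminescence from relief of DAX-1 repression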
hgDAF12 agonist: hgDAF-12 agonism, primary luciferase screen; HEK293 GAL4-hgDAF12 UAS-luciferase reporter, agonist luminescence; normalized to butyrate control; activation, % at 6.8 µM; AID 687014; 370,000 tested, 1.8% active;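 active = activation above a cutoff set at the mean of all screened compounds plus 3 SD, cut at about 10% in these data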
ssDAF12 agonist: activates DAF-12 receptor from parasite S. stercoralis; 370,000 tested, 1% active; activation, % at 6.8 µM; HEK293 ssDAF-12/GRIP1 lit1-tk-luc reporter, luminescence; % of 3 µM dafachronic acid response;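 active = activation above the mean over all tested compounds plus 3 SD, cut at about 0.9% in these data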
DAX1 inh-2: inhibits human nuclear receptor DAX1; P51843; HEK293 Gal4-DAX1 luciferase reporter, luminescence; inhibition, % at 6.75 µM; 340,000 tested, 0.99% active; AID 504766;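 active = inhibition above the mean over all tested compounds plus 3 SD, cut at about 4.2% in these data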;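 note: inhibition shows as a rise in luminescence from relieved DAX1 repression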
DAX1 conf: NR0B1 (human) inhibition, confirmation; 2,400 tested, 87% active; AID 652134; inhibition, % at 6.8 µM; shares compounds with DAX1 inh-1; HEK293T StAR-promoter luciferase reporter, SF-1/DAX-1 repression;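 active = inhibition above the average of every tested compound plus 3 SD, cut at about 3.8% in these data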;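 note: active compounds raise luminescence by relieving repression of the StAR reporter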
SF1 mutant ctr: nonselective inhibitor or artifact in SF-1 mutant DAX1 counter-screen; HEK293 StAR-luciferase, SF-1 AF2 mutant, luminescence; inhibition, % at 6.8 µM; 2,400 tested, 78% active; shares compounds with DAX1 inh-1;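 active = inhibition above the mean of all tested compounds plus 3 SD, cut at about 3% in these data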
Of the large screens only hits and unclear results are named; the others gave an inactive call (follow-up assays come after a bar, where shown). The list is not random: actives were taken first. Their share in the collection is about 4.6%.

O=C(NCC1(N2CCCCC2)CCCCC1)c1ccc(NS(=O)(=O)c2ccccc2)cc1	DAX1 inh-1 8.9 (no result: Wee1 stabilizer) | DAX1 conf 9.0 | SF1 mutant ctr 5.6
COc1ccc2c(c1)CC/C2=N\NC(=O)c1ccccc1	none
CCCCCC(=O)Nc1cc(S(=O)(=O)N2CCOCC2)ccc1N1CCCCC1	none (no result: Wee1 stabilizer)
O=C(C[n+]1cccc2ccccc21)c1ccc(Cl)cc1	none (no result: Wee1 stabilizer)
Cc1cccc(C(=O)NNC(=O)C2CCCCC2)c1O	DAX1 inh-1 4.6 (no result: Wee1 stabilizer) | DAX1 conf inactive | SF1 mutant ctr inactive
Cc1cnc2c(c1)C(=O)c1ccccc1-2	none (no result: Wee1 stabilizer)
CC(Nc1nc(-c2ccccc2)nc2ccccc12)c1ccccc1 (configuration not stated)	DAX1 inh-1 4.7 | DAX1 conf 7.3 | SF1 mutant ctr inactive
CN(Cc1ccccc1)C(=O)OCc1cn(Cc2ccc(F)c(F)c2)nn1	none (no result: Wee1 stabilizer, DAX1 inh-2)
COc1ccc(Nc2nc3ccccc3s2)cc1	DAX1 inh-1 5.5, hgDAF12 agonist 27, DAX1 inh-2 4.3 | DAX1 conf 12 | SF1 mutant ctr 7.3
O=c1[nH]c(COc2ccc(Cl)cc2Cl)nc2ccccc12	DAX1 inh-1 5.2 (no result: Wee1 stabilizer) | DAX1 conf 13 | SF1 mutant ctr 6.8
Cc1ccc(CNC(=O)Cc2csc(Nc3nc(=S)[nH]c4ccccc34)n2)cc1	none (no result: DAX1 inh-2)
O=C(O)c1ccc(N/N=C/c2ccc(-c3cccc(Cl)c3)o2)cc1	DAX1 inh-1 6.2, hgDAF12 agonist 16, ssDAF12 agonist 1.0, DAX1 inh-2 7.2 | DAX1 conf 13 | SF1 mutant ctr 7.6
COc1nc(OC)nc(N2CCC(C(=O)N(C)Cc3ccco3)CC2)n1	none (no result: Wee1 stabilizer, DAX1 inh-2)
COc1ccc(C=C(C#N)c2ccc(OC)cc2)cc1	DAX1 inh-1 6.7, hgDAF12 agonist 17 (no result: Wee1 stabilizer) | DAX1 conf 9.1 | SF1 mutant ctr 4.0
N#Cc1ccc(CN2CCN(C(=O)c3ccc(S(=O)(=O)NCc4ccco4)cc3)CC2)cc1	none (no result: Wee1 stabilizer)
O=C(NCCc1ccccn1)c1ccc2nc(Cc3ccccc3F)oc2c1	DAX1 inh-1 7.0 (no result: Wee1 stabilizer) | DAX1 conf 6.9 | SF1 mutant ctr 5.2
CC(/C=N/NC(=O)c1ccccc1F)=C\c1ccccc1	DAX1 inh-1 9.2, hgDAF12 agonist 12 (no result: Wee1 stabilizer) | DAX1 conf 9.9 | SF1 mutant ctr 4.2
CC(C)(C)c1ccc(C(=O)NNC(=O)C2CCCCC2)cc1	none
O=C(Nc1nc(-c2nc3ccccc3s2)cs1)C1COc2ccccc2O1 (configuration not stated)	none
CN(Cc1ccccc1Br)C(=O)CSc1nnnn1C1CC1	none (no result: Wee1 stabilizer)
Brc1ccc(-c2nc(-c3cccnc3)no2)o1	none
Cc1ccn2cc(-c3ccc4c(c3)NC(=O)CO4)nc2c1	DAX1 inh-1 5.3, hgDAF12 agonist 11 | DAX1 conf 8.6 | SF1 mutant ctr 6.0
COc1cccc(NC(=O)Nc2cc(C)ccc2F)c1	none
Cc1ccc(NC(=O)c2ccco2)nc1	DAX1 inh-1 8.0, hgDAF12 agonist 12 (no result: Wee1 stabilizer) | DAX1 conf 8.7 | SF1 mutant ctr 6.8
CNc1ccc(-c2cccc(C(=O)N3CCOCC3)c2)cn1	none (no result: Wee1 stabilizer, DAX1 inh-2)
CC1CC(C)(C)CC2(C1)NC(=O)N(CC(=O)Nc1cc(C(F)(F)F)ccc1N1CCCCC1)C2=O (configuration not stated)	none (no result: Wee1 stabilizer)
CC(=O)c1sc(Nc2ccc(Oc3ccccc3)cc2)nc1C	DAX1 inh-1 9.2 (no result: Wee1 stabilizer, DAX1 inh-2) | DAX1 conf 3.9 | SF1 mutant ctr inactive
COc1ccc(COc2cccnc2N)cc1	none
O=C(C1CCN(S(=O)(=O)c2ccc3[nH]c(=O)oc3c2)CC1)N1CCCC1	none (no result: Wee1 stabilizer, DAX1 inh-2)
N#Cc1ccc(OCC(=O)N2CCCC2=O)cc1	none (no result: Wee1 stabilizer)
Cc1ccc(S(=O)(=O)N2C=C(c3ccccc3)c3ccccc3-c3ccccc32)cc1	none (no result: Wee1 stabilizer, DAX1 inh-1, DAX1 inh-2)
CCOC(=O)c1sc(NC(=O)CSc2nccn2C)nc1C	DAX1 inh-1 5.7 (no result: Wee1 stabilizer) | DAX1 conf 6.8 | SF1 mutant ctr 4.8
CC(C)c1ccc(NC2CCCN(C(=O)CN3CCCCC3=O)C2)cc1 (configuration not stated)	none (no result: Wee1 stabilizer)
CCCCn1nc(C(=O)Nc2ccc(-n3cnnn3)cc2)c2ccccc2c1=O	none (no result: Wee1 stabilizer)
CC(=O)Nc1ccc(NC(=O)c2ccccc2Br)cc1	none (no result: Wee1 stabilizer, DAX1 inh-2)
O=C(NC1CCCC1)c1cc2cc(Br)ccc2o1	DAX1 inh-1 7.0 (no result: Wee1 stabilizer) | DAX1 conf 7.8 | SF1 mutant ctr 4.1
CC(Nc1nc(-c2ccccc2O)nc2ccccc12)c1ccccc1 (configuration not stated)	none
CSc1nnc(NC(=O)c2ccc3c(c2)OCO3)s1	hcDAF12 agonist 6.0, DAX1 inh-1 13, hgDAF12 agonist 11 (no result: Wee1 stabilizer) | DAX1 conf inactive | SF1 mutant ctr inactive
Cc1ccc(-n2ncc3c(N4CCCC(C)C4)ncnc32)c(C)c1 (configuration not stated)	DAX1 inh-1 4.8, hgDAF12 agonist 11 (no result: Wee1 stabilizer) | DAX1 conf 7.2 | SF1 mutant ctr 5.5
Cc1ccc2cc3cc(C(=O)NC4CC4)oc3nc2c1	none (no result: Wee1 stabilizer)
CCOc1cccc(C(=O)Nc2nnc(-c3ccco3)s2)c1	DAX1 inh-1 5.0, hgDAF12 agonist 11 | DAX1 conf 15 | SF1 mutant ctr 5.1
COC(=O)C1CN(Cc2cn(CCOC(C)=O)nn2)CCS(=O)(=O)N1Cc1ccccc1 (configuration not stated)	none (no result: Wee1 stabilizer, DAX1 inh-2)
COCCn1c(C)cc(C(=O)CN2C(=O)NC3(CCCCCC3)C2=O)c1C	DAX1 inh-1 6.8 (no result: Wee1 stabilizer) | DAX1 conf 4.5 | SF1 mutant ctr inactive
CCOc1ccc(OCc2cccc(C(=O)N3CCOCC3)c2)cc1	DAX1 inh-1 5.8, ssDAF12 agonist 1.4 | DAX1 conf 11 | SF1 mutant ctr 7.7
COc1cc(SC)ccc1C(=O)Nc1ccc(Cl)cn1	DAX1 inh-1 5.3, hgDAF12 agonist 12 | DAX1 conf inactive | SF1 mutant ctr inactive
O=C(Cn1nnc(-c2ccccc2)n1)Nc1ccc2c(c1)OCO2	none
Cc1nc2ccc(NC(=O)C3=NN(C)C(=O)CC3)cc2s1	DAX1 inh-1 7.5 (no result: Wee1 stabilizer) | DAX1 conf inactive | SF1 mutant ctr 3.4
O=C(CSc1n[nH]c(=O)n1C1CC1)Nc1ccccc1	DAX1 inh-1 11 (no result: Wee1 stabilizer) | DAX1 conf inactive | SF1 mutant ctr inactive
CCN(CC)c1ccc(C=Nn2c(C)nnc2C)cc1	none (no result: Wee1 stabilizer, DAX1 inh-2)
